Bioassay records as filed in PubChem BioAssay.
Shown are actives, neighbours in structure and some others; about 0.9% of the full set was active somewhere.
PPARg SRC1 recr – promotes SRC-1 coactivator recruitment by human PPARgamma; activation, % at 8 µM; P37231; AID 631; PPARgamma-SRC-1 coactivator recruitment biochemical assay; hit rate 0.41% among 200,000; in the data active means activation above about 19%;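 further: 0% = DMSO and 100% = reference agonist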
Target sequence (P37231 whole entry, looked up): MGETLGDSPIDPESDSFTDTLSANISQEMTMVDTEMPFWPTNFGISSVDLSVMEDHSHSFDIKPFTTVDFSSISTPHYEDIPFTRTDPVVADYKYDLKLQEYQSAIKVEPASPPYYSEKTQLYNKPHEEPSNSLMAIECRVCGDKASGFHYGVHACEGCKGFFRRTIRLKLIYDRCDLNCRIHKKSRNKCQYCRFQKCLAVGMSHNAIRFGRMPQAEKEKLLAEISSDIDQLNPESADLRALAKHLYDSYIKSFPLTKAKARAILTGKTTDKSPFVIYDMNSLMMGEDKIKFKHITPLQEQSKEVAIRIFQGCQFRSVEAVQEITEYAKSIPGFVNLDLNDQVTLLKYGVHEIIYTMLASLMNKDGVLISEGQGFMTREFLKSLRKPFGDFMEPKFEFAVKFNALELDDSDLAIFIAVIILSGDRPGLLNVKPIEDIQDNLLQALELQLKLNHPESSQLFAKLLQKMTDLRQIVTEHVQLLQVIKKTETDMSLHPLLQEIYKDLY
PPARg SRC-2 ag – promotes SRC-2 coactivator recruitment by human PPARgamma; PPARgamma LBD-SRC-2 recruitment, biochemical; P37231; AID 1032; activation, % at 8 µM; hit rate 0.34% among 200,000; in the data active means activation above about 22%;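 further: 0% = vehicle and 100% = reference agonist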
PPARg SRC3 recr – agonists of human PPARgamma SRC-3 coactivator recruitment. P37231. hit rate 0.26% among 200,000. biochemical PPARgamma/SRC-3 coactivator recruitment assay. AID 731. activation, % at 8 µM; in the data active means activation above about 23%;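 further: 0% = DMSO and 100% = reference agonist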
SRC3 TRFRET art – counter-screen for PPARgamma SRC-3 recruitment agonists: TR-FRET artefact. AID 1048. PPARgamma/SRC-3 format; hits give high values. hit rate 0.39% among 99,000. TR-FRET ratio at 8 µM
SRC1 TRFRET art – flags TR-FRET format artefacts in PPARgamma SRC-1 recruitment agonist screen. TR-FRET detection artefact counter-screen, emission ratio; hits give high values. TR-FRET ratio at 8 µM. hit rate 0.34% among 99,000; in the data active means TR-FRET ratio above about 2300
SRC2 TRFRET art – flags TR-FRET format artefacts in PPARgamma SRC-2 recruitment agonist screen. TR-FRET artefact counter-screen; hits give high values. TR-FRET ratio at 8 µM. hit rate 0.4% among 200,000
PPARg SRC2 ag – human PPARgamma SRC-2 recruitment agonism, confirmation | shares compounds with PPARg SRC3 recr | biochemical SRC-2 recruitment by PPARgamma | activation, % at 8 µM | hit rate 52% among 790; in the data active means activation above about 22%;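 further: 0% = vehicle alone and 100% = reference agonist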
PPARg SRC1 ag – confirmation of agonists of SRC-1 recruitment by human PPARgamma | shares compounds with PPARg SRC3 recr | hit rate 43% among 790 | PPARgamma–SRC-1 coactivator recruitment biochemical assay | activation, % at 8 µM; in the data active means activation above about 20%;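 further: 0% = vehicle wells and 100% = reference agonist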
PPARg SRC3 conf – confirmation of agonists of SRC-3 recruitment by human PPARgamma. shares compounds with PPARg SRC3 recr. biochemical PPARgamma-SRC-3 coactivator recruitment, agonist mode. activation, % at 8 µM. hit rate 29% among 790. AID 1301; in the data active means activation above about 24%;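 further: 0% = vehicle wells and 100% = reference agonist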
An asterisk follows results filed as active; · = no result given. Unless noted, no stated cut-off is given here; in the data, active means TR-FRET ratio above about 2000; inactive means the rest.

SMILES	PPARg SRC1 recr	PPARg SRC-2 ag	PPARg SRC3 recr	SRC3 TRFRET art	SRC1 TRFRET art	SRC2 TRFRET art	PPARg SRC2 ag	PPARg SRC1 ag	PPARg SRC3 conf
CN(C)c1ccc(NC(=O)Oc2ccccc2)cc1	15	58*	91*	·	·	2246*	7	3	5
O=C1c2ccccc2-c2onc3ccc(NCc4ccco4)c1c23	32*	35*	21	2084*	2253	1951	23*	14	13
O=[N+]([O-])c1cc(Br)c(O)c(C=Nc2ccc(N3CCOCC3)cc2)c1	61*	64*	45*	2532*	2849*	2845*	11	16	9
COc1ccc(C2=NN(C(=S)Nc3ccccc3)C(c3ccccc3)C2)cc1 (stereo not drawn)	5	2	5	1746	1987	1723	·	·	·
NC(=O)c1cccc2c(=O)oc3ccccc3c12	11	9	8	·	·	1531	·	·	·
CCOC(=O)c1c(NC(=O)COc2ncnc3ccccc23)sc(C(C)=O)c1C	13	25*	11	1991	2218	1682	16	14	10
CCCCn1c(SCc2nc(N)nc(Nc3ccccc3C)n2)nc2ccccc2c1=O	-2	-5	-10	·	·	1460	·	·	·
Cc1nc(N2CCCCC2C)c2c(C)c(C(=O)Nc3cccc(C(F)(F)F)c3)sc2n1 (stereo not drawn)	13	8	4	1608	2035	1633	·	·	·
CCS(=O)(=O)Nc1ccc(-c2nnc(SCC(=O)c3ccc(NC(C)=O)c(OC)c3)o2)cc1	31*	5	57*	·	·	1680	8	-1	7
CC(=O)N/C(=N\OCc1ccccc1Cl)c1nonc1NC(C)=O	-1	2	-2	1504	1687	1705	·	·	·
COc1ccc2c(C)cc(=S)[nH]c2c1	32*	22*	15	2185*	2499*	1987*	6	6	4
Nc1ccc2oc(-c3ccc4nc[nH]c4c3)nc2c1	-4	1	3	·	·	1494	·	·	·
O=C(Sc1nnc(-c2ccccc2)o1)N1c2ccccc2Sc2ccccc21	16	31*	25	·	·	1691	48*	34*	33*
COc1ccc2cc(C#N)c(SCC(=O)NNC(=O)Cc3ccccc3)nc2c1	32*	49*	8	·	·	2781*	54*	42*	37*
O=C(c1cc2c(s1)-c1ccccc1OC2)N1CCN(c2ccccc2)CC1	19*	21	11	·	·	2061*	22	19	12
Cc1cc(C)nc(NS(=O)(=O)c2ccc(NC(=O)CSc3nc(-c4ccccc4)c(C#N)c(=O)[nH]3)cc2)n1	21*	24*	11	2218*	2109	2049*	14	11	11
CCC(C)n1c(SCC(=O)Nc2cc(C)on2)nc2ccccc2c1=O (stereo not drawn)	4	1	-4	·	·	1498	·	·	·
CCn1c(=O)cc(OCC(=O)Nc2cccc(C)n2)c2ccccc21	-2	6	-8	·	·	1437	·	·	·
COc1ccc(-c2c3c(nc4sc(C(=O)Nc5ccccc5)c(N)c24)CCC3)cc1	14	26*	27*	·	·	1922	33*	20*	21
N#Cc1c(-c2ccco2)nc(SCC(=O)Nc2ccc(S(N)(=O)=O)cc2)[nH]c1=O	5	7	-3	·	·	1576	·	·	·
COc1ccc(N(C(C)C(=O)N2CCC(Cc3ccccc3)CC2)S(C)(=O)=O)cc1 (stereo not drawn)	-5	1	-1	1653	1972	1553	·	·	·
C/C(=N\NC(=O)Cc1cccc2ccccc12)c1ccncc1	0	4	1	1392	1690	1623	·	·	·
COc1cc2cccc(OC)c(=O)c2c(O)c1OC	6	3	-2	1498	1983	1681	·	·	·
Cc1cc2cc(CNC(=O)c3ccc(S(=O)(=O)N4CCCC4)cc3)ccc2n1C	60*	83*	88*	·	·	5041*	100*	84*	59*
COC(=O)c1ccc(CSc2ncnc3c2oc2ccccc23)o1	56*	29*	50*	·	·	1972*	44*	29*	31*
SMILES	PPARg SRC1 recr	PPARg SRC-2 ag	PPARg SRC3 recr	SRC3 TRFRET art	SRC1 TRFRET art	SRC2 TRFRET art	PPARg SRC2 ag	PPARg SRC1 ag	PPARg SRC3 conf
COc1cc(CCC(=O)Nc2ccc(Br)c(C(F)(F)F)c2)cc(OC)c1OC	5	1	-1	1583	1886	1560	·	·	·
COc1ccc(-c2nc(-c3cccs3)c(-c3cccs3)[nH]2)cc1O	63*	89*	90*	·	·	3397*	56*	44*	40*
CC(=O)c1sc(NC(=O)C(C)C)nc1C	59*	81*	83*	·	·	3308*	54*	37*	39*
CSc1ccccc1-c1nnc(-c2ccc(Cl)cc2Cl)o1	2	3	7	·	·	1526	·	·	·
CC(C)N(C(=O)Cn1cc(SCC(=O)NCC2CCCO2)c2ccccc21)C(C)C (stereo not drawn)	1	1	2	1645	1859	1473	·	·	·
COC(=O)c1ccc(C2C(C(=O)c3cc4ccccc4o3)=C(O)C(=O)N2CCCN(C)C)cc1 (stereo not drawn)	22*	18	29*	·	·	1943	25*	22*	19
COc1cc(OC)cc(C(=O)NCCCN2CCN(CCCNC(=O)c3cc(OC)cc(OC)c3)CC2)c1	0	-12	1	1539	1748	1493	·	·	·
CCOC(=O)c1ccc2c(c1)[nH]c(=S)n2CC	23*	28*	20	2330*	2451*	1960	50*	37*	30*
O=C(Nc1nc2c(s1)CN(Cc1ccccc1)CC2)c1cccc(S(=O)(=O)N2CCc3ccccc32)c1	37*	15	39*	·	·	4126*	50*	41*	30*
CCOc1ccc(NC(=O)CN2CCC(n3cnc4cc(F)ccc43)CC2)cc1	-2	-4	-4	1610	1749	1451	·	·	·
[2H]c1c([2H])c([2H])c(C(=O)c2sc(N3CCCCCC3)nc2-c2ccccc2)c([2H])c1[2H]	13	17	28*	·	·	1896	16	12	10
COc1cccc(C2C=C(c3ccc(Br)s3)Nc3ncnn32)c1OC (stereo not drawn)	33*	27*	17	2570*	3079*	2137*	57*	48*	36*
N#Cc1ccc(-c2ccc(F)cc2)nc1SCC(=O)Nc1sc2c(c1C#N)CCC2	20*	2	9	·	·	1696	21	10	10
